In test [1] the target is Aldehyde dehydrogenase, mitochondrial (Homo sapiens) (UniProt P05091). As to the kind of experiment: qHTS for Inhibitors of the Aldehyde Dehydrogenase Family (ALDH2) Primary screen (AID 2061308). Note: nearly all actives have a fitted effect of over 55% in size. Note: potency is the fitted concentration of half-maximal effect.
In test [2] the target is Retinal dehydrogenase 2 (Homo sapiens) (UniProt O94788). The test can be described thus: qHTS for Inhibitors of the Aldehyde Dehydrogenase Family (ALDH1A2) Confirmation screens (AID 2061314). Note: nearly all actives have a fitted effect of over 65% in size. Note: potency is the fitted concentration of half-maximal effect.
Test [3] addresses Retinaldehyde dehydrogenase 3 (Homo sapiens) (UniProt P47895). The test can be described thus: qHTS for Inhibitors of the Aldehyde Dehydrogenase Family (ALDH1A3) Primary screen (AID 2061315).
Test [4] deals with Aldehyde dehydrogenase 1A1 (Homo sapiens) (UniProt P00352). The test can be described thus: qHTS for Inhibitors of the Aldehyde Dehydrogenase Family (ALDH1A1) Confirmatory screens (AID 2061316). Note: nearly all actives have a fitted effect of over 65% in size. Note: potency is the fitted concentration of half-maximal effect.

Results filed as inconclusive are left out. Activity calls are given as the source filed them. Calls come from the whole dose curve; as a rule, active = well fitted curve in the direction sought with a large enough effect; inconclusive = small, poorly fitted or top-dose-only effect, or another doubt; inactive = no such curve, though single readings can be large; an effect the other way counts as inactive or inconclusive.

Turning to `CCOc1ccc(NC(=O)NCC2CCCN2c2ccc(OC)cc2)cc1` (stereo unspecified), the Potency result in test [1] was “inactive”. The Potency in test [2] is 14.2 µM (active).
As for `NC(=O)C1CCN(c2nc(-c3ccc(N4CCCCC4)nc3)cs2)CC1`, the Potency entry in test [1] and in test [3] was “inactive” each time. Also, the Potency in test [2] is 12.7 µM (active).
For `Cc1ccc(NS(=O)(=O)c2cc3c(cc2N[C@@H](C)CO)NC(=O)CC3)cc1Cl`, the Potency entry in test [1], in test [3] and in test [4] was “inactive” in each case. In addition, the Potency in test [2] was 22.5 µM (active).
Take `CC(C)c1cc(C(=O)N2CC[C@H](NC(=O)C3CC3)C2)n[nH]1`: the Potency entry in test [1] and in test [3] was “inactive” throughout.
With `O=C(CSc1ccccc1)Nc1nnc(COc2ccc(Cl)cc2)s1`, the Potency result in test [1] and in test [3] was “inactive” throughout.
As to `Cc1cc(C)nc(NC(=S)N2CCN(c3ccc([N+](=O)[O-])cc3Cl)CC2)c1`, the Potency result in test [1] and in test [3] was “inactive” each time.
Consider `O=C1c2ccccc2NC(c2ccc(-c3ccc(C(F)(F)F)cc3)o2)N1O` (stereo unspecified), for which the Potency in test [1] was 4.47 µM (active); in test [2], 22.5 µM (active); in test [4] it was 7.12 µM (active). Further, the Potency entry in test [3] was “inactive”.
On to `CC1(C)CC(=O)C2=C(C1)NC(Nc1nc3ccccc3o1)=NC21CCCC1`, for which the Potency result in test [1] and in test [3] was “inactive” in each case.
As to `Cc1cc(C)nc(NC(=S)N2CCN(c3ccc(C(F)(F)F)cc3Cl)CC2)c1`, the Potency result in test [1] and in test [3] was “inactive” each time.
In the case of `Cc1nc(CN=C2NC3=C(C(=O)CCC3)C(c3[nH]ncc3Cl)N2)cs1` (stereo unspecified), the Potency result in test [1] and in test [3] was “inactive” throughout.
For the molecule `CCOc1ccccc1-c1nnc2n1N=C(c1c(OC)cccc1OC)CS2`, the Potency result in test [1] and in test [3] was “inactive” each time.
With `CCOc1ccccc1OCCNC(C)Cc1ccc(OC)c(S(N)(=O)=O)c1` (stereo unspecified), the Potency entry in test [1] and in test [3] was “inactive” each time.
Consider `Cc1cnc(-c2ccccc2C2COC2)nc1NCC1CCN(c2cccnc2)CC1`, for which the Potency result in test [1] and in test [3] was “inactive” each time.
For `CN1CCN(c2cccc(Nc3nn4c(=O)c5ccc(N(C)C)cc5nc4s3)c2)CC1`, the Potency entry in test [1] was “inactive”. Also, the Potency was 14.2 µM (active) in test [2] and 11.3 µM (active) in test [4].
As to `CN(CC(=O)Nc1ccc(N2CCOCC2)cc1)Cc1ccccc1O`, the Potency entry in test [1] and in test [3] was “inactive” each time.
For the molecule `COc1cccc2nc3sc(Nc4ccc5c(c4)CCC5)nn3c(=O)c12`, the Potency result in test [1] and in test [3] was “inactive” in each case.
For `O=C(O)c1ccc(CSc2nnc(-c3cccc([S+](=O)([O-])NC4CCCC4)c3)n2-c2ccccc2)cc1`, the Potency entry in test [1] and in test [3] was “inactive” in each case.
Regarding `Cc1ccc(OCCn2c(CCNC(=O)c3cccc4[nH]ccc34)nc3ccccc32)cc1`, the Potency entry in test [1] and in test [3] was “inactive” throughout.
Consider `c1nc(NCC2CCCCO2)c2cc(-c3ccc4c(c3)OCO4)ccc2n1` (stereo unspecified), for which the Potency result in test [1] and in test [3] was “inactive” in each case. The Potency is 22.5 µM (active) in test [2] and 12.7 µM (active) in test [4].
Take `Cc1cc(C)nc(NC(=S)N2CCN(c3nncs3)CC2)c1`: the Potency result in test [1] and in test [3] was “inactive” each time.
Regarding `Cc1cc(NCc2ccc(NC(=O)Cc3ccc(Cl)c(Cl)c3)cc2)no1`, the Potency result in test [1] and in test [3] was “inactive” in each case.
On to `Cc1cc(C)nc(NC(=S)N2CCN(c3ccc4ncccc4c3[N+](=O)[O-])CC2)c1`, for which the Potency entry in test [1] and in test [3] was “inactive” each time.
As to `Cc1ccc(NS(=O)(=O)c2ccc3c(c2)C(Cl)(Cl)C(=O)N3)cc1C`, the Potency entry in test [1] and in test [3] was “inactive” throughout. The Potency was 3.18 µM (active) in test [2] and 7.12 µM (active) in test [4].
Consider `O=C(O)c1cc(F)c(S(=O)(=O)N2CCN(S(=O)(=O)c3ccc4c(c3)OCCO4)CC2)cc1F`, for which the Potency entry in test [1] and in test [3] was “inactive” in each case.
Consider `CC(=O)c1ccc(C(=O)Nc2nnc(-c3ccco3)o2)cc1`, for which the Potency entry in test [1] and in test [3] was “inactive” throughout.
`COc1ccc(C2=Nn3c(nnc3-c3ccccc3F)SC2)cc1OC1CCCC1`: the Potency entry in test [1] and in test [3] was “inactive” in each case.
Regarding `Cc1ccc(C[C@H](C(=O)O)N2C(=O)c3ccc(C(=O)O)cc3C2=O)c(C)c1`, the Potency result in test [1] and in test [3] was “inactive” in each case.
As for `O=C1CCCC2=C1C(c1[nH]ncc1Cl)N=C(Nc1nc3cc([S+](=O)([O-])N4CCCC4)ccc3o1)N2` (stereo unspecified), the Potency result in test [1] and in test [3] was “inactive” throughout.
On to `Cc1ccc(-c2nc3c(c(SCC(=O)Nc4cccc(C(=O)O)c4)n2)Cc2cccc(C)c2O3)cc1`, for which the Potency result in test [1] and in test [3] was “inactive” each time.
Regarding `C=Cc1ccc(C(=O)N2CCCC(CCC(=O)N3CCN(c4ccccn4)CC3)C2)cc1` (stereo unspecified), the Potency result in test [1] and in test [3] was “inactive” in each case.
Consider `O=C(NCC#CCSc1nnc(-c2cccc3ccccc23)o1)c1cccs1`, for which the Potency result in test [1] and in test [3] was “inactive” each time. The Potency was 12.7 µM (active) in test [2] and 8.96 µM (active) in test [4].
Consider `Cc1ccc2nc3sc(C(=O)N4CCN(C5CCN(C)CC5)CC4)cc3cc2c1`, for which the Potency entry in test [1], in test [2] and in test [3] was “inactive” each time. The Potency in test [4] was 12.7 µM (active).
With `COc1ccc(S(=O)(=O)Nc2cc(OC)cc3cccnc23)cc1`, the Potency entry in test [1] and in test [4] was “inactive” each time. In addition, in test [2], the Potency is 1.42 µM (active).
Regarding `O=C1CCCC2=C1C(c1ccccc1)N=C(Nc1nc3ccccc3o1)N2` (stereo unspecified), the Potency entry in test [1], in test [2], in test [3] and in test [4] was “inactive” throughout.
Regarding `COc1ccc(-c2nnc3n2N=C(c2cc(OC)ccc2OC)CS3)c(OC)c1`, the Potency result in test [1] and in test [3] was “inactive” throughout.
Take `Cc1cc(-c2nnc3n2CCCCC3)c(C)n1-c1ccc([N+](=O)[O-])cc1`: the Potency entry in test [1] and in test [3] was “inactive” throughout. In addition, the Potency in test [2] is 22.5 µM (active); in test [4], 10.1 µM (active).

(Values after PubChem BioAssay (NCATS).)
